# From PubChem
# This is a sample that favours compounds with a hit; in the whole collection about 2.2% have one here.
# HDAC3 inhib: HDAC3 deacetylase inhibitors, primary screen, biochemical, fluorescence, cell-free homogeneous; Histone deacetylase 3 (Homo sapiens), O15379; recombinant HDAC3, fluorogenic peptide/trypsin coupled; inhibition, % at 8.3 µM; 320,000 tested, 0.15% active; AID 2718, 2010; in the data active means inhibition above about 26%, passing the limit was not always enough; inconclusive means no clear call, values can overlap the other calls
# SUMO Mot1 rescue: yeast Mot1-301 growth rescue at high temperature, primary screen, SUMOylation pathway inhibitor project, S. cerevisiae, ATP luminescence, 38.5C | growth rescue, % at 18.8 µM | 320,000 tested, 1% active | S. cerevisiae Mot1-301 growth rescue; percent above DMSO median, 100 means doubled;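 active means every valid replicate shows activation above 250% relative to neutral control wells; inactive means the rest, any valid replicate at or below 250%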;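 further: OY570 slx delta 5 strain wells were the positive control but not used for scaling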
# PvdQ inh: P. aeruginosa PvdQ acylase inhibitors, primary screen, biochemical, fluorescence, plate reader and imaging, single point. PvdQ acylase [Pseudomonas aeruginosa LESB58]. purified PvdQ acylase. inhibition, % at 10 µM. 340,000 tested, 0.063% active. AID 488965, 2010; in the data active means inhibition above about 30%, passing the limit was not always enough; inconclusive means no clear call, values can overlap the other calls;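 further: 0% = vehicle neutral wells and 100% = reference inhibitor wells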
# p-CIP stab down: p/CIP-EGFP fusion destabilizers, primary screen, fluorescence, F442A cells. decrease of EGFP signal, % at 10 µM. 290,000 tested, 0.01% active. AID 1984, 2009. Q05BA5. 16 h;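 active means EGFP signal decrease of at least 30% at 10 µM or well 3 SD below plate mean, unless failing retest; inactive means the rest, including hits failing retest or dose response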
# Target sequence (Q05BA5 1-1403): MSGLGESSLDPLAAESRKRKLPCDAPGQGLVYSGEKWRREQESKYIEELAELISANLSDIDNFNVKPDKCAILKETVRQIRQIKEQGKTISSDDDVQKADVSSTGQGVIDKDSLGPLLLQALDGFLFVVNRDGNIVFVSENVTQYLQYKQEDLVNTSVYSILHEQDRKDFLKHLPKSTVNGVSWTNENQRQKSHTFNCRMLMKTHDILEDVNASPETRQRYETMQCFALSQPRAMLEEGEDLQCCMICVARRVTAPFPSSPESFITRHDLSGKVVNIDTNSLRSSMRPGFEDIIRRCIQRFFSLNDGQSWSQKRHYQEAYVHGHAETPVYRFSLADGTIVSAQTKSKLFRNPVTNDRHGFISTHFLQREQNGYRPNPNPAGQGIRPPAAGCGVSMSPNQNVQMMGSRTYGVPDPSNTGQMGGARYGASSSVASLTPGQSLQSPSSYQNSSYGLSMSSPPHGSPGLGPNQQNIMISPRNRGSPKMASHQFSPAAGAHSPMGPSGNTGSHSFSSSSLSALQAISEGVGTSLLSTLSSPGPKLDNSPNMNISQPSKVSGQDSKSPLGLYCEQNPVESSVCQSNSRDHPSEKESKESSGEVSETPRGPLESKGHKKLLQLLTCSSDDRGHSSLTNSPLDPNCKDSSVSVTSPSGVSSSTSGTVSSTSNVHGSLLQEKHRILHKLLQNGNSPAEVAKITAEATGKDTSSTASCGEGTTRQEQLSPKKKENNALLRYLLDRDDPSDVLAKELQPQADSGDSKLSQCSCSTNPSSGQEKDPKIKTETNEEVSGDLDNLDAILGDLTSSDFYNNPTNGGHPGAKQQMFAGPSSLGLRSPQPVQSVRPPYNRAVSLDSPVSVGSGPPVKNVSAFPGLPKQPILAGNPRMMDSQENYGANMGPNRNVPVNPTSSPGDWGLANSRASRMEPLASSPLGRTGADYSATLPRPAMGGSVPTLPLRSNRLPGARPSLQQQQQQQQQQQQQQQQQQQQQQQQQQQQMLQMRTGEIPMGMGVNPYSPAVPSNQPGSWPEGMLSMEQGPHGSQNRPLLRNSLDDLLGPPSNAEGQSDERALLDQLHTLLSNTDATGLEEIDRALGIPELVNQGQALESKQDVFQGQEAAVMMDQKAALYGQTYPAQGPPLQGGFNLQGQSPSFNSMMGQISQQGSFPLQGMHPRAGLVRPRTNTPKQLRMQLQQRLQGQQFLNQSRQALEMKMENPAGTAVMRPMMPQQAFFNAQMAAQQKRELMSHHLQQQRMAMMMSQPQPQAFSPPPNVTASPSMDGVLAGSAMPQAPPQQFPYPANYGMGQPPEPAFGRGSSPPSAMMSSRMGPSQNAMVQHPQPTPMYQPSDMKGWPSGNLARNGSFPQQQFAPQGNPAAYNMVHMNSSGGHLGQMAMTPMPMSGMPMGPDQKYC
# PHOSPHO1 inh: PubChem AID 1565. 290,000 tested, 1.1% active. inhibition, % at 13.3 µM. recombinant PHOSPHO1, absorbance phosphatase assay; in the data active means inhibition above about 60%
# JMJD2C inh: inhibitors of GASC-1 histone demethylase, primary screen, biochemical, fluorescence, DELFIA europium; Lysine-specific demethylase 4C (Homo sapiens), Q9H3R0; inhibition, % at 2.35 µM; 330,000 tested, 0.069% active; GST-JMJD2C(1-420) H3K9me3 demethylation;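 active means more than half of a compound's replicate wells show inhibition beyond 50%, single wells judged on their own value; inconclusive means some, but no more than half, of replicates pass 50% inhibition; inactive means no replicate passes 50% inhibition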;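 further: signal counts dimethyl H3K9 product captured on neutravidin plate; 0% = median of DMSO wells and 100% = 0.3 times that DMSO median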
# Yeast Mot1 SUMO: growth restoration of Mot1-301 yeast on galactose, dose response, SUMO pathway inhibitor project, whole organism, S. cerevisiae, ATP luminescence, cherry-picked samples. growth activity, percent, % at 42 µM. 2,300 tested, under 10 active. S. cerevisiae Mot1-301 galactose growth, 24 h; -100 = growth of slx-deleted rescue strain. shares compounds with SUMO Mot1 rescue;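 active means Signal drops as the depositor expects, and the fitted half-maximal dose is no more than ten times the top valid tested dose; inconclusive means Poor fit, or a flat curve whose signal drops by 30% to 70%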;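 further: more negative values mean stronger growth rescue toward the control strain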
# Numbers without * were called inactive; u = inconclusive; x = no result shown; + = active, no number; [ ] = dose if it differs, or a comment.
SMILES,HDAC3 inhib,SUMO Mot1 rescue,PvdQ inh,p-CIP stab down,PHOSPHO1 inh,JMJD2C inh,Yeast Mot1 SUMO
Cc1c(NC(=O)C(C)Sc2nnc(-c3ccccc3)o2)c(=O)n(-c2ccccc2)n1C (stereo not drawn),9,373*,2,7,-5,9,0
Cc1ccc(-c2cc(C(=O)O)c3ccccc3n2)s1,-112,891*,-18,-8,35,4,-1
NC(=O)c1cccc2cc3ccccc3cc12,-1,625*,-10,-5,36,-15,1
CCC(=O)N(Cc1ccc2c(c1)OCO2)Cc1cc2cc(OC)ccc2[nH]c1=O,1,376*,-7,-10,-4,-3,1
C=CCSc1nnc(NC(=O)CCN2C(=O)C3CC=CCC3C2=O)s1 (stereo not drawn),0,5,4,x,x,-6,x
O=C(CSc1cccc[n+]1[O-])N1CCCCCC1,0,0,-3,-14,17,-9,x
COc1ccc(C(=O)N2N=C3CC(C)(C)OCC3C2c2ccccc2)cc1 (stereo not drawn),0,1,-4,-1,-21,4,x
CC(C(=O)Nc1cccc([N+](=O)[O-])c1)N1C(=O)NC2(CCCC2)C1=O (stereo not drawn),-1,-30,-9,3,28,-6,x
Fc1cccc(Nc2ncnc3sccc23)c1,5,655*,0,-4,x,-3,0
C=CC[N+]1(CC#Cc2ccccc2)CCCC1,0,393*,-4,-13,24,-26,0
O=C(N1CCCCC1)C1(S(=O)(=O)c2ccccc2)CC=CC1,-3,-26,-16,-7,0,1,x
Oc1c(Br)cc(Br)cc1/C=N/n1c(-c2ccccc2)n[nH]c1=S,0,644*,-13,13,-123,9,-2
Cc1ccc(S(=O)(=O)N2[C@@H](c3ccccc3F)C(C(=O)O)=CC[C@H]2c2ccc3c(c2)OCO3)cc1,-1,497*,-16,x,x,1,0
COc1ccc(C(NC(=O)C(C)C)c2c(O)ccc3ccccc23)cc1 (stereo not drawn),-8,-17,-11,-4,-10,10,x
COc1ccc(OC)c(NC(=O)c2nc(-c3ccccc3)oc2C)c1,-1,-26,-11,-13,-30,15,x
COc1ccc(/C=C2\CCc3ccccc3C2=O)cc1O,-5,75,-11,5,6,-4,x
Cc1cc(C)c(NC(=O)Cn2c([N+](=O)[O-])cnc2C)c(C)c1,-1,+,-3,-9,2,13,0
COc1ccc(CCC(=O)OCC(=O)c2cccc(OC)c2)cc1,5,16,-10,6,1,-2,x
Cc1cccnc1NC(=O)c1ccc(OCc2c(C)noc2C)cc1,1,1,-11,0,27,9,x
CNS(=O)(=O)c1cccc(C(=O)OCC(=O)Nc2ccc(OC)cc2[N+](=O)[O-])c1,-6,810*,-13,6,-63,30,0
Cc1cc(C)cc(-n2ncc3c2CCCC3NC(=O)c2cc(C)[nH]n2)c1 (stereo not drawn),0,641*,5,0,28,3,0
O=C(c1ccc2snnc2c1)N1CCCCC1,-1,-9,0,1,2,-33,x
C=CCn1c(-c2cccn(Cc3cccc(Cl)c3)c2=O)n[nH]c1=S,0,344,8,-2,98*,-3,x
CCOc1ccc(-c2nc(C#N)c(N3CCOCC3)o2)cc1,-103,417*,-2,-3,-2,-1,-1
COc1ccc(Nc2nnc(SCC3CCCCO3)s2)cc1 (stereo not drawn),9,97,-2,-9,37,5,x
Cc1nn(CC(N)=O)c(=O)c2ccccc12,5,482*,-13,-2,10,-25,0
Cc1ccc(N(C(C)C(=O)O)S(=O)(=O)c2c(C)n[nH]c2C)cc1 (stereo not drawn),-3,531*,3,-10,3,14,0
